According to PubChem BioAssay (EPA / NIEHS):
The source made the active and inactive calls. How the source made its calls: active means hit-call score of the fitted dose curve at least 0.9, where 1 is the maximum; inactive means score below 0.9.

experiment: BSK_4H_SRB: Viability Assessment in the BioMAP Diversity Plus: 4H Assay (AID 2283027); conditions: primary human endothelial cells (HUVEC);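 further: cells exposed to compound for 24 h before staining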;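 on AC50: curves fitted both ways versus DMSO so AC50 may be loss or gain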
Procedure: BSK_4H is a cell-based, multiplexed-readout assay that uses umbilical vein endothelium, a human vascular primary cell, with measurements taken at 24 hours after chemical dosing in a 96-well plate.BSK_4H_SRB is an assay component measured in the BSK_4H assay. It measures […] related to cell death using Sulforhodamine staining technology.Data from the assay component BSK_4H_SRB was analyzed into 1 assay endpoint. This assay endpoint, BSK_4H_SRB, was analyzed with bidirectional fitting relative to DMSO as the negative control and baseline of activity. Using a type of viability reporter, gain or loss-of-signal activity can be used to understand changes in the signaling. Furthermore, this assay endpoint can be referred to as a primary readout, because this assay has produced multiple assay endpoints where this one serves a signaling function. To generalize the intended target to other relatable targets, this assay endpoint is annotated to the cell morphology intended target family, where the subfamily is cell conformation.
The levels of cell surface (or secreted, indicated by the prefix "s") biomarker endpoints were measured by ELISA. Overt cytotoxicity to cells in confluent adherent cultures (all systems other than the BT system) was assessed by measuring total protein levels using sulforhodamine B (SRB) staining in parallel cultures at the time of biomarker measurements, indicated as SRB endpoints. For proliferation assays for adherent cell types, individual cell types are cultured at sub-confluence and relative cell numbers quantified by SRB staining at time points optimized for each system (48 h: 3C and CASM3C systems; 72 h: BT and HDF3CGF systems; 96 h: SAg system). SRB was performed by staining cells with 0.1% SRB after fixation with 10% TCA and reading wells at 560 nm.Viability and proliferation of PBMC (T cells) was quantified by Alamar Blue reduction for the SAg and BT systems. For PBMC viability (referred to as PBMC Cytotoxicity within the assay endpoint names), cells were plated (75,000/well in a 96-well plate) and then chemical samples added for 1 h before addition of activators, SEB and TSST-1 (20 ng/mL final concentration each). Cells were incubated for 90 h. Then, Alamar Blue (20 uL/well) (Invitrogen, Cat DAL1100) was added for 6 h, and the plates were read with a fluorescence microplate reader at 546/580 nm (excitation/emission). For PBMC proliferation, cells were plated and activated as above but incubated for only 16 h prior to addition of Alamar Blue. Plates were read after 6 h.

Structure (SMILES) | outcome | AC50
N#CN=C1SCCN1Cc1ccc(Cl)nc1 | inactive | –
O=P(O)(O)CCCl | inactive | –
CCCC(=NOCC)C1=C(O)CC(CC(C)SCC)CC1=O (stereo not given) | inactive | –
CN/C(=N\[N+](=O)[O-])NCc1cnc(Cl)s1 | inactive | –
CCOc1nc(C(Cl)(Cl)Cl)ns1 | inactive | –
CSC(=O)c1c(C(F)F)nc(C(F)(F)F)c(C(=O)SC)c1CC(C)C | – | 25.7 µM (active)
CCOc1cc(C(C)(C)C)ccc1C1COC(c2c(F)cccc2F)=N1 (stereo not given) | – | 27.6 µM (active)
CCOC(=O)C(C)OC(=O)c1cc(Oc2ccc(C(F)(F)F)cc2Cl)ccc1[N+](=O)[O-] (stereo not given) | – | 13.1 µM (active)
C=CCOC(=O)C(C)(C)OC(=O)c1cc(-n2c(=O)cc(C(F)(F)F)n(C)c2=O)ccc1Cl | inactive | –
CC(C)C1(C)N=C(c2ncccc2C(=O)O)NC1=O (stereo not given) | – | 0.454 µM (active)
CCN(CC)C(=O)C(C)Oc1cccc2ccccc12 (stereo not given) | inactive | –
Cc1nc(N(C)C)nc(OC(=O)N(C)C)c1C | inactive | –
COC(=O)c1c(C(F)F)nc(C(F)(F)F)c(C2=NCCS2)c1CC(C)C | – | 36.5 µM (active)
Cc1c(COC(=O)[C@@H]2[C@H](/C=C(\Cl)C(F)(F)F)C2(C)C)cccc1-c1ccccc1 | inactive | –
CCCCC(C#N)(Cn1cncn1)c1ccc(Cl)cc1 (stereo not given) | inactive | –
CS(=O)(=O)c1cc(C(F)(F)F)ccc1C(=O)c1cnoc1C1CC1 | inactive | –
COc1cc(OC)nc(NC(=O)NS(=O)(=O)c2ncccc2OCC(F)(F)F)n1 | inactive | –
COCc1cnc(C2=NC(C)(C(C)C)C(=O)N2)c(C(=O)O)c1 (stereo not given) | inactive | –
COC(=O)NS(=O)(=O)c1ccc(N)cc1 | inactive | –
COP(=O)(OC)O/C(C)=C/C(=O)N(C)C | inactive | –

Structure (SMILES) | outcome | AC50
CS(=O)(=O)c1ccc(C(=O)C2C(=O)CCCC2=O)c([N+](=O)[O-])c1 | inactive | –
CO/N=C(/C1=NOCCO1)c1ccccc1Oc1ncnc(Oc2ccccc2Cl)c1F | – | 8.6 µM (active)
COC(=O)NC(=S)Nc1ccccc1NC(=S)NC(=O)OC | inactive | –
O=C(Nc1ccccc1-c1ccc(Cl)cc1)c1cccnc1Cl | inactive | –
COc1ccc(-c2ccccc2)cc1NNC(=O)OC(C)C | inactive | –
CC1(C)C(C=C(Cl)Cl)C1C(=O)OC(C#N)c1cccc(Oc2ccccc2)c1 (stereo not given) | – | 14 µM (active)
CC(C)Nc1nc(Cl)nc(NC(C)C)n1 | inactive | –
CC(C)Oc1cccc(NC(=O)c2ccccc2C(F)(F)F)c1 | inactive | –
CN=C=S | inactive | –
Nc1c(Cl)c(Cl)nc(C(=O)O)c1Cl | inactive | –
CC(C)(C)C(=O)C(Oc1ccc(Cl)cc1)n1cncn1 (stereo not given) | inactive | –
CCNP(=S)(OC)O/C(C)=C/C(=O)OC(C)C (stereo not given) | inactive | –
Nc1c(Cl)c(F)nc(OCC(=O)O)c1Cl | inactive | –
Nc1cnn(-c2ccccc2)c(=O)c1Cl | inactive | –
COc1cc(Cl)c(OC)cc1Cl | – | 3.09 µM (active)
CC1(C)CON(Cc2ccccc2Cl)C1=O | inactive | –
CC(C)N1C(=O)N(c2ccccc2)CSC1=NC(C)(C)C | – | 31.2 µM (active)
CC(C)N1C(=O)c2ccccc2NS1(=O)=O | inactive | –
CCCCOCN(C(=O)CCl)c1c(CC)cccc1CC | – | 28.2 µM (active)
C=C(C)CN(CC)c1c([N+](=O)[O-])cc(C(F)(F)F)cc1[N+](=O)[O-] | inactive | –
